Compound activity deposited in PubChem BioAssay by University of Kansas High Throughput Screening Laboratory.
Pf apPOL block: Pf-apPOL DNA polymerase inhibition | Recombinant Pf-apPOL, molecular beacon fluorescence, 1.5 h | inhibition, % at 10 µM | 210,000 compounds, 0.25% hits
mHTT CaM bind: mHTT-calmodulin interaction abrogation; AlphaScreen His-mHTT/GST-CaM binding, luminescence; inhibition, % at 15 µM; AID 1671202; P42858; 190,000 compounds, 3.6% hits;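 further: 0% = both proteins with DMSO and 100% = one protein alone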
* hit, by the source's call; · = not tested or not shown; ! = not active in a repeat. Most compounds without a hit are left out; they make up all but 3.6% or so of the library. No stated cut-off is given here; in the data, active means inhibition above about 50%; inactive means the rest.

SMILES	Pf apPOL block	mHTT CaM bind
COC(=O)c1ccc(NC(=O)C2CCc3sc(NC(=O)c4ccc(F)cc4)nc32)cc1 (stereo not given)	16	40
O=C(NCc1ccccn1)c1nc(-c2ccc(Cl)cc2)n2c1CCCCC2	-1	54*
Cc1ccc(S(=O)(=O)NC(CC(=O)NCc2ccccc2Cl)c2ccco2)cc1 (stereo not given)	-1	-2
O=C1CC(c2ccccc2)CC2=C1C(c1ccc(Cl)c([N+](=O)[O-])c1)Nc1ccccc1N2 (stereo not given)	2	84*
COc1ccc(C=C2Oc3c(ccc(O)c3CN3CCCC(C)C3)C2=O)c(OC)c1OC (stereo not given)	-8	27
O=C(NC(Nc1ccccc1)C(Cl)(Cl)Cl)c1cc([N+](=O)[O-])cc([N+](=O)[O-])c1 (stereo not given)	2	59*
CN1c2cc(C(=O)N3CCN(c4ccccc4Cl)CC3)ccc2C(=O)N2CCCCC21 (stereo not given)	3	2
COc1ccc(N2CCN3c4ccccc4CC(C(=O)N4CCOCC4)C3C2)cc1 (stereo not given)	-2	56*
CC(C)C(NC(=O)c1ccccc1NC(=O)c1ccccc1)C(=O)NC(C)(C)C (stereo not given)	-11	2
CCOc1ccc2c(c1)-c1c(ssc1=S)C(C)(C)N2C	·	97*
Cc1ccc(-c2cc(O)cc3sc(=O)oc23)cc1Cl	-5	53*
O=C(NNC(=O)C(F)(F)F)C(F)(F)F	-2	·
NS(=O)(=O)c1ccc(NC(NC(=O)c2cccc(Cl)c2)C(Cl)(Cl)Cl)cc1 (stereo not given)	0	10
COc1cc(C2CC(=O)Oc3ccc(C(C)(C)C)cc32)cc(OC)c1OC (stereo not given)	-1	30
COc1ccc(OC)c(/C=C2\C=C(c3cc(OC)ccc3OC)OC2=O)c1	-8	12
COc1ccc(NC(=O)c2c(NCc3ccccn3)sc3c2CCC(C)C3)c(OC)c1 (stereo not given)	-17	49
Cc1ccc(CNC(=O)C2(C)CCCN(C(=O)Nc3ccc(C)c(F)c3)C2)cc1 (stereo not given)	0	7
Oc1c(C=NCc2ccccc2Cl)[nH]c2ccc(Br)c(Cl)c12	-4	72*
CCOc1cc(/C=C(\C#N)c2nn(CCO)c(N)c2C#N)cc(I)c1OC	0	52*
COc1ccc(C2CC(c3cccc(Br)c3)Nc3ncnn32)c(OC)c1 (stereo not given)	-9	41
COCCN=C1Nc2ccccc2NC12CCCN(C(=O)c1ccccc1Cl)C2 (stereo not given)	-1	13
N#CC1=C(N)N(c2ccc(Cl)cc2)C2=C(C(=O)CCC2)C1c1cccnc1 (stereo not given)	-1	1
NC(=S)NN=Cc1ccccc1	-10	·
Cc1ccn2c(NC(=O)C(C)C)c(-c3cccc(F)c3)nc2c1	5	-1
COc1ccccc1C(=O)N1CCC(CCOc2ccccc2F)CC1	-1	52*
SMILES	Pf apPOL block	mHTT CaM bind
CC(C)CC(C(=O)O)N1C(=O)C2C3C=CC(C3)C2C1=O (stereo not given)	3	2
CN(C)c1ccc(/C=C(\C#N)c2nc(-c3cccc([N+](=O)[O-])c3)cs2)cc1	1	22
CC(=O)c1ccc(NC(=O)CN2C(=O)NC3(CCCCC3)C2=O)cc1	-7	-2
CC1CN(C(=O)c2ccco2)CC1c1nc(-c2ccccc2)no1 (stereo not given)	-4	12
COc1cccc(CN2CCc3c([nH]c4ccccc34)C2)c1OC	5	18
Oc1ccc(C2=Nn3c(nnc3-c3cccc(F)c3)SC2)cc1O	-1	39
O=C(NCc1nc2ccccc2[nH]1)c1coc(NC(=O)c2ccco2)n1	-1	-8
O=[N+]([O-])c1cc(F)c(N2CCCC2)cc1N1CCCC1	1	59*
O=C(CSc1cn(Cc2ccc(F)cc2)c2ccccc12)N1CCOCC1	2	33
O=C(c1csc(Nc2ccccc2)n1)N1CCN(c2ccccc2F)CC1	-3	80*
COc1ccc(NC(=O)C2CN(S(=O)(=O)C3CC3)CC23CCCCC3)cc1 (stereo not given)	9	58*
COc1ccc(/C=C2/SC(=Nc3ccccc3Cl)NC2=O)cc1	-1	43
COC(=O)c1cc(Br)c(C(=O)OC)cc1Br	2	·
COCOCCn1cc(CN2CCS(=O)(=O)N(Cc3ccc(-c4cccc(N(C)C)c4)cc3)C(C(C)C)C2=O)nn1 (stereo not given)	-3	57*
Cc1nc(Nc2ccc(O)cc2)nc(Nc2ccc(O)cc2)c1[N+](=O)[O-]	0	57*
CN(C)c1ccc(NC(=O)CCC2CCCCC2)cc1	-2	63*
O=C(CN1CCC2(CC1)N=C(c1cccc(Cl)c1)C(=O)N2)Nc1cccc(Cl)c1	-2	46
O=C(NCc1cc(F)cc(F)c1)C1CCN(c2cncnc2N2CCCCC2)CC1	6	7
COc1ccc(Cl)cc1NC(=O)c1c(NCc2ccncc2)sc2c1CCC(C)C2 (stereo not given)	-15	73*
COCCCN1COc2ccc3c(c2C1)OC(=Cc1cc(OC)c(OC)c(OC)c1)C3=O	-28	29
FC(F)Oc1ccccc1C1CC(c2ccc(I)cc2)Nc2ncnn21 (stereo not given)	-3	53*
Cc1nc2ccccc2n1CC(O)COc1ccccc1Cl (stereo not given)	-5	58*
COCCNC(=O)c1c[nH]c2ccc(S(=O)(=O)N(C)c3ccc(Cl)cc3)cc2c1=O	-10	50*
Cc1sc2ccn(CC(C)C)c(=O)c2c1C(=O)N1CCCC(C)C1 (stereo not given)	3	10
O=C(O)COc1ccccc1O	-1	94*!
SMILES	Pf apPOL block	mHTT CaM bind
Cc1ccnc(N2CCC(C(=O)Nc3ccc(Br)cc3C)CC2)n1	-1	-17
CC1(C)C(C=C(Cl)Cl)C1C(=O)Nc1sc2c(c1C#N)CCCC2 (stereo not given)	92*	-2
NC1=NC(=Nc2ccccc2)c2ccccc21	-2	3
c1ccc(CNc2nc(-c3ccncc3)nc3c2CCC3)nc1	-14	6
CN1CCN(CCCNC(=O)C2CCN(S(=O)(=O)N3CCC4(CC3)OCCO4)CC2)CC1	-15	-3
COc1ccc(CNC(=O)CN(c2ccc(Cl)c(Cl)c2)S(C)(=O)=O)cc1	-10	-2
OC(COCCOc1ccc(Br)cc1)CN1CCc2ccccc2C1 (stereo not given)	-9	-7
Cc1ccc(-c2nn(-c3cc(N4CCNCC4)ccc3[N+](=O)[O-])c(=O)c3ccccc23)cc1C	0	100*
Cn1c(N2CCCC(C(=O)NCCN3CCOCC3)C2)cc(=O)n(C)c1=O (stereo not given)	-4	-10
Cc1cccc2nnc(N3CCN(C(=O)c4cc5c(s4)CCCC5)CC3)n12	5	9
CC[N+]1(CC(O)COc2ccc(C(C)(C)CC(C)(C)C)cc2)CCCC1 (stereo not given)	-1	84*
O=C1C2CC=CCC2C(=O)N1CNc1ccccc1Cl (stereo not given)	3	-5
